This passage reports Potency results from PubChem BioAssay (Tox21).

Experiment [1] in a line: qHTS assay to identify small molecule agonists of the RXR signaling pathway - cell viability counter screen (AID 1159529). Also: nearly all actives have a fitted effect of over 50% in size. Also: potency is read from the fitted curve at half-maximal effect. The gist of the method:
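HEK 293T RXRa-bla cells, 2% CS-FBS; 5 h settle; cpd 16 h 37 C, 5% CO2; CellTiter-Glo 30 min RT, luminescence. Tetraoctyl ammonium bromide as positive control.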

The nature of experiment [2]: qHTS assay to identify small molecule antagonists of the retinoid acid receptor (RAR) signaling pathway - cell viability counter screen (AID 1159551). Also: nearly all actives have a fitted effect of over 35% in size. The gist of the method: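 Following overnight attachment, C3RL4 reporter cells received DMSO-dissolved compounds and then retinol (1 uM final). Six hours later at 37 C, ATP content was measured by CellTiter-Glo luminescence.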
(Quantitative high-throughput screening tests each substance at several concentrations.)

Values joined by “and” are separate entries in the source; they are usually repeats but may differ in a detail not shown here. Equal values may be shown once. Inconclusive results are not listed. Active and inactive are the calls of the source. Calls follow the shape of the dose curve; as a rule, active = well fitted curve in the direction sought with a large enough effect in the repeat runs; inconclusive = weak or mixed curves; inactive = no such curve, though single readings can be large; an effect the other way counts as inactive or inconclusive.

As for `CN(C)C(=S)S`, the Potency in experiment [1] is 1.22 µM (active) and 43.6 µM (active).

Regarding `Clc1ccc(C(c2ccc(Cl)cc2)C(Cl)(Cl)Cl)cc1`, the Potency in experiment [1] was 22 µM (active) and 30.9 µM (active) and 23.9 µM (active). Further, the Potency entry in experiment [2] is “inactive”. On to `O=[N+]([O-])c1cc(Cl)ccc1Cl`, for which the Potency result in experiment [1] and in experiment [2] was “inactive” each time.

`ClC1=C(Cl)[C@]2(Cl)[C@@H]3[C@@H](Cl)[C@H](Cl)C[C@@H]3[C@@]1(Cl)C2(Cl)Cl`: the Potency entry in experiment [1] and in experiment [2] was “inactive” each time. For `O=C(CCl)Nc1ccccc1`, the Potency entry in experiment [1] was “inactive”.

Consider `S=C(SSC(=S)N1CCCCC1)N1CCCCC1`, for which, in experiment [1], the Potency is 120 nM (active). Further, in experiment [2], the Potency entry is “inactive”. For `CC(C)[C@H](C(=O)O[C@H](C#N)c1cccc(Oc2ccccc2)c1)c1ccc(Cl)cc1`, the Potency result in experiment [1] and in experiment [2] was “inactive” in each case. `CC(C)CC(C)N` (configuration not stated): the Potency entry in experiment [1] and in experiment [2] was “inactive” in each case.

Consider `CC(=[OH+])/C=C(/C)[O-].CC(=[OH+])/C=C(\C)[O-].CC(=[OH+])/C=C(\C)[O-].[Fe]`, for which the Potency result in experiment [1] and in experiment [2] was “inactive” in each case. Regarding `[Cd+2].[Cl-].[Cl-]`, the Potency in experiment [1] is 17.5 µM (active) and 24.5 µM (active). For the same compound, in experiment [2], the Potency entry was “inactive”. As for `CCc1cc(C)cc(CC)c1-c1c(OC(=O)C(C)(C)C)n2n(c1=O)CCOCC2`, the Potency result in experiment [1] and in experiment [2] was “inactive” in each case. `CC(=[OH+])/C=C(/C)[O-].CC(=[OH+])/C=C(\C)[O-].CC(=[OH+])/C=C(\C)[O-].[Al]`: the Potency entry in experiment [1] and in experiment [2] was “inactive” in each case. Turning to `Cc1ccc(CCl)cc1`, the Potency result in experiment [1] and in experiment [2] was “inactive” in each case. In the case of `Oc1ccc(C2(c3ccc(O)cc3)c3ccccc3-c3ccccc32)cc1`, the Potency in experiment [1] is 38900 nM (active). As to `CN(C)[C@@H]1C(=O)C(C(N)=O)=C(O)[C@@]2(O)C(=O)C3=C(O)c4c(O)ccc(Cl)c4[C@@](C)(O)[C@H]3C[C@@H]12`, the Potency entry in experiment [1] and in experiment [2] was “inactive” each time.
